A selection: hits, their analogues and other compounds. The true share with any hit is near 2.3%.
HttQ103 aggreg: qHTS Multiplex Assay to Identify Dual Action Probes in a Cell Model of Huntington: Aggregate Formation (GFP) | PC12 HttQ103-GFP aggregates, Acumen cytometry, 40 h | Potency, µM (top dose mostly 46.1 µM), for inactives: top-dose activity change, negative = inhibition, usual class: inhibitors | actives 1.1% (n = 220,000); note: potency is the fitted concentration of half-maximal effect; % is set by controls: 0 for no effect and ±100 for the full control effect; nearly all actives have a fitted effect of over 60% in size
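PC12 cells with ecdysone-inducible HTT exon1 Q103-GFP, induced by 100 nM tebufenozide, given compounds in a concentration series. GFP aggregates (1–25 um, 6 SD above background) counted in lysates by laser-scanning cytometry, 488 nm excitation.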
HTT ATP protect: qHTS Multiplex Assay to Identify Dual Action Probes in a Cell Model of Huntington: Cytoprotection (ATP). PC12 HTT-Q103 induced, cytoprotection, ATP luminescence, 40 h. Potency, µM (series often up to 56.4 µM), for inactives: cytoprotection (ATP increase), hits mostly activators. actives 0.14% (n = 230,000); note: potency is the fitted concentration of half-maximal effect; % of control where 0% means no effect; nearly all actives have a fitted effect of over 45% in size
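Huntington model: PC12 line, ecdysone-inducible HTTQ103 exon1–GFP, tebufenozide 100 nM. Test articles in a dose series. Endpoint luminescence from cellular ATP.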
VDR inhibitor: Inhibitors of the vitamin D receptor (VDR): qHTS; actives 0.93% (n = 400,000); Potency, µM, for the others: max response, negative = inhibition, actives largely listed as inhibitors; AID 504847, 2011; Vitamin D3 receptor (Homo sapiens), P11473; VDR-SRC2-3 peptide fluorescence polarization, 2 h; note: potency is the fitted concentration of half-maximal effect; % is set by controls: 0 for no effect and ±100 for the full control effect
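Measured by FP: displacement of SRC2-3 coactivator peptide from VDR by library compounds, following a two-hour ambient incubation.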
RGS12 GoLoco inh: qHTS Assay for Inhibitors of RGS12 GoLoco Motif Activity (Red Fluorophore). actives 0.44% (n = 230,000). AID 880, 2007. Gai1:RGS12 GoLoco peptide FP, rhodamine, 10 min. Potency, µM (series often up to 61.6 µM), for the others: top-dose activity, negative = inhibition, usual class: inhibitors; active = well fitted inhibition curve with a large enough effect, not every such curve was filed as active; inactive = no such curve, though single readings can be large or run the other way; note: potency is the fitted concentration of half-maximal effect; % is set by controls: 0 for no effect and ±100 for the full control effect; nearly all actives have a fitted effect of over 30% in size
Target sequence (P63096 whole entry, looked up): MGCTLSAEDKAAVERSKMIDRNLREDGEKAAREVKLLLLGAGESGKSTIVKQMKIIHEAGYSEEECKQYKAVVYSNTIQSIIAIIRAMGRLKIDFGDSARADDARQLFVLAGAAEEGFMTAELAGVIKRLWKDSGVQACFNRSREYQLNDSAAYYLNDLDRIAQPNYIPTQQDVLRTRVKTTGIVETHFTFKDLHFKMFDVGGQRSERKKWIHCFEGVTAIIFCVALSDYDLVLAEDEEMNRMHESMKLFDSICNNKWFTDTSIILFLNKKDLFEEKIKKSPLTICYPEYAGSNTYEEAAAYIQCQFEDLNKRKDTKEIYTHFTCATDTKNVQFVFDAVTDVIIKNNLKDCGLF
KDM4E inh: qHTS Assay for Inhibitors of Human Jumonji Domain Containing 2E (JMJD2E). Lysine-specific demethylase 4E (Homo sapiens), B2RXH2. JMJD2E catalytic domain, FDH-coupled NADH fluorescence (FDH is formaldehyde dehydrogenase). Potency, µM (doses to about 57.1 µM), inactives show at the top dose activity change, negative = inhibition, usual class: inhibitors. actives 1.6% (n = 230,000). AID 2147, 2009; active = well fitted inhibition curve with a large enough effect, not every such curve was filed as active; inconclusive = small, poorly fitted or top-dose-only effect, or another doubt; inactive = no such curve, though single readings can be large or run the other way;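 note: potency is the fitted concentration of half-maximal effect; 0% = wells with enzyme and -100% = buffer wells without enzyme; nearly all actives have a fitted effect of over 50% in size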
Coupling enz: qHTS Assay for Inhibitors of Fructose-1,6-bisphosphate Aldolase from Giardia Lamblia: Coupling assay counterscreen | coupling enzyme system counterscreen, AmpLite Red fluorescence | activity change, negative = inhibition, % at 58.2 µM, hits read low | actives 0.67% (n = 290,000) | AID 2472, 2010; in the data active = activity change below about -30%; note: % is set by controls: 0 for no effect and ±100 for the full control effect
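Compounds tested against the coupling enzymes alone at 57.5 uM final; readout was AmpLite Red fluorescence (525/598 nm) after 20 min at RT.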
* hit, by the source's call; ? = inconclusive; nt = no result given; ! = repeats disagree; [ ] = remark or other dose. Unless noted, calls come from the whole dose curve; as a rule, active = well fitted curve in the direction sought with a large enough effect; inconclusive = small, poorly fitted or top-dose-only effect, or another doubt; inactive = no such curve, though single readings can be large; an effect the other way counts as inactive or inconclusive.

SMILES	HttQ103 aggreg	HTT ATP protect	VDR inhibitor	RGS12 GoLoco inh	KDM4E inh	Coupling enz
Cc1cc(O)c(C(=O)/C=C/c2ccccc2)c(=O)o1	nt	nt	?	nt	nt	1.4
CNC(=O)COc1ncnc2sccc12	4.3%	-1.0%	14.2%	7.8%	-1.6%	0.8
O=C1S/C(=C\c2ccc(N3CCOCC3)o2)C(=O)N1c1ccccc1	15.8µM*	-16.7%	?	138.6%	?	-43.3*
COC(=O)C1=C(C)N(Cc2ccc(C)cc2)C(=O)/C1=C\c1cc(OC)c(OC)c(OC)c1	?	-2.0%[10 µM]	50.1µM*	-1.9%	-8.2%	-0.8
Cc1nn(C)c(Cl)c1NC(=O)OCc1ccc(Cl)cc1Cl	7.94µM*	-15.4%	-4.0%	6.2%	3.6%	-0.9
CC(C)C(NC(=O)C12CC3CC(CC(C3)C1)C2)C(=O)NC1=NCCS1 (stereo unspecified)	-4.7%	-2.8%	nt	9.8%	-1.7%	2.9
COc1ccc(NC(=O)CSc2nc(-c3cc(OC)c(OC)c(OC)c3)[nH]c2-c2ccc(F)cc2)cc1	nt	nt	12.1%	nt	nt	nt
CCCCNC(=O)CSc1nc(CCC)nc2ccccc12	10.2%	?	-7.1%	-17.9%	16.4%	0.1
COc1cc2[nH]c3c(=O)n(CCN(C(C)C)C(C)C)cnc3c2cc1OC	1.9%	-34.4%	-5.1%	7.6%	?	-45.3*
CC(=O)C(=Nc1ccccc1Cl)NNc1ccc(Cl)cc1	2.9%	-29.1%[10 µM]	44.7µM*	-19.3%	-1.9%	-0.7
Cc1cc(C(=O)N/N=C/c2cc(Br)cc(Br)c2OC(=O)c2ccccc2)n[nH]1	4.47µM*	0.2%[10 µM]	nt	-0.3%	-1.2%	5.1
O=C(O)CCSc1nnc(SCC(=O)NC2CCS(=O)(=O)C2)s1 (stereo unspecified)	nt	nt	-10.3%	nt	nt	nt
COc1ccc(/C=N/NC(=O)c2cc(O)c(O)c(O)c2)cc1Cn1cc([N+](=O)[O-])cn1	9.7%	-52.0%	-14.7%	8.8%	2.24µM*	-24.5
Cc1ccc(Cl)cc1NC(=S)NCCCSC1CCCCC1	22.4µM*	-195.3%	-0.3%	-1.9%	-2.3%	-0.5
Cc1cc([N+](=O)[O-])nn1CC(=O)N/N=C/c1ccc(O)cc1O	-13.6%[9.22 µM]	7.9%[10 µM]	-6.6%	7.4%	12.6µM*	1.7
Cc1ccc(S(=O)(=O)Nc2ccc(O)c(Sc3ncn[nH]3)c2)cc1	nt	nt	2.9%	9.6%	-2.6%	-9.8
N[C@H](CS(=O)O)C(=O)O	nt	5.9%[1.9 µM]	nt	nt	nt	nt
Cc1cc(C)cc(SCc2noc(C(=O)NCCC(C)C)c2C(=O)NCCC(C)C)c1	nt	nt	-5.0%	nt	nt	nt
CC(=O)Oc1cc2c(C(=O)NCCCN3CCOCC3)c(C)oc2c2ccccc12	-7.8%	-45.4%[0.074 µM]	-5.1%	-1.3%	-23.4%	-37.7*
Cc1ccc2nc(N3CCN(C(=O)C4COc5ccccc5O4)CC3)sc2c1 (stereo unspecified)	nt	nt	-2.2%	nt	nt	nt
O=C(c1cnn2c(C(F)(F)F)cc(-c3ccccc3)nc12)N1CCCCC1c1cccnc1 (stereo unspecified)	29.8%[9.22 µM]	-37.0%[1.9 µM]	-23.2%	12.3%	?	-1.3
CC(C)c1cc(=O)n2c(nc3ccccc32)[nH]1	nt	nt	-8.0%	nt	nt	3.9
CCN1/C(=C\c2ccc3cc(C)ccc3[n+]2CC)Sc2cc(C)c(C)cc21	0.891µM*	-75.5%	-0.8%	203.8%	?	2.2
COc1ccc(N2CC(NC(=O)C3CCCCC3)CC2=O)cc1 (stereo unspecified)	nt	nt	4.6%	nt	nt	nt
CCn1c(N)nc2c1c(=O)n(C)c(=O)n2C	-20.2%	-5.6%	-0.1%	11.5%	10.8%	1.6
C/C(CCN1CCCc2nc(C)c(C)cc21)=N\OC[C@@H](O)[C@@H]1O[C@@H]2OC(C)(C)O[C@@H]2[C@H]1O	nt	4.8%[10 µM]	nt	nt	nt	0.7
CCCc1cc(=O)oc2cc(OCC(=O)NCCc3c[nH]c4ccccc34)ccc12	nt	nt	-21.3%	nt	nt	-4.9
N#CC(=NCCO)C1=C(O)c2ccccc2C1=O	nt	3.3%[10 µM]	nt	-5.1%[14.2 µM]	nt	nt

Screening data from PubChem.
